From PubChem
Rows were chosen to be rich in hits. Some 4.7% of all compounds tested hit in one or more screens of this group.
Mtb FBA inh: Mtb FBA enzyme inhibitors, primary screen, biochemical, fluorescence, strain H37Rv. Fructose-bisphosphate aldolase (Mycobacterium tuberculosis (strain ATCC 25618 / H37Rv)), …. purified M. tuberculosis FBA, fluorescence read-out. inhibition, % at 1 µM. 2.3% of 360,000 active. AID 588726, 2011; in the data active = inhibition above about 27%;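 also: 0% = vehicle and 100% = reference inhibitor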
Target sequence (P9WQA3 whole entry, looked up): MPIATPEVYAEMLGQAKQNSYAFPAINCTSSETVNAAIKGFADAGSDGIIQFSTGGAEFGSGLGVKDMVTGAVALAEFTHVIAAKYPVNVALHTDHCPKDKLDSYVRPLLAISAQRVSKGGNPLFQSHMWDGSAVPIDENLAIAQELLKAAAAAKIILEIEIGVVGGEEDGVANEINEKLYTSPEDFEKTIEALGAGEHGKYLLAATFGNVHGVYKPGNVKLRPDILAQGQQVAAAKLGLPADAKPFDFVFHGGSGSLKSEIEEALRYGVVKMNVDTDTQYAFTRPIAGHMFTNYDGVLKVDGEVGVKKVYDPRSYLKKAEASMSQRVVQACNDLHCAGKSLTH
GDH-TPI counter: GDH-TPI coupling enzyme inhibitors, primary screen, artefact control for M. tuberculosis FBA inhibitor project, biochemical, absorbance, full deck. GDH-TPI coupled enzyme counterscreen, NADH absorbance. inhibition, % at 4.8 µM. 1.2% of 360,000 active. AID 588335, 2011;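 also: 0% = DMSO wells and 100% = wells lacking the enzyme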
SARS 3CLpro inh: SARS-CoV 3CLpro protease inhibitors, primary screen, biochemical, quenched FRET; Replicase polyprotein 1ab (Severe acute respiratory syndrome coronavirus), P0C6X7; recombinant SARS-CoV 3CLpro, quenched FRET peptide cleavage; inhibition, % at 6 µM; 0.14% of 290,000 active; in the data active = inhibition above about 12%
RecA splice inh: Mtb RecA intein splicing inhibitors, primary screen, biochemical, fluorescence, HTS; Protein RecA (Mycobacterium tuberculosis (strain ATCC 25618 / H37Rv)), P9WHJ3; cell-free RecA intein splicing; inhibition, % (concentration not given with the values); 0.75% of 290,000 active; AID 2221, 2009; in the data active = inhibition above about 30%;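 also: 0% = vehicle wells and 100% = reference inhibitor control wells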
CCHF vOTU inh-1: CCHFV vOTU protease inhibitors, primary screen, biochemical, Pep-AMC substrate, fluorescence. inhibition, % at 11.5 µM. AID 651958, 2012. Crimean-Congo hemorrhagic fever virus L polyprotein viral ovarian tumor (vOTU) protease …. 0.55% of 370,000 active; also: 0% = vehicle wells with enzyme and 100% = no enzyme wells
DUSP3 inh: VHR1 phosphatase inhibitors, primary screen, biochemical, absorbance, uHTS; Dual specificity protein phosphatase 3 (Homo sapiens), P51452; recombinant VHR phosphatase, pNPP absorbance; inhibition, % at 13.3 µM; 0.52% of 290,000 active; AID 1654, 2009; in the data active = inhibition above about 50%
CCHF vOTU inh-2: CCHFV vOTU protease inhibitors, confirmation, biochemical, Pep-AMC substrate, fluorescence; inhibition, % at 11.5 µM; 17% of 1,900 active; shares compounds with CCHF vOTU inh-1; Recombinant CCHFV vOTU
An asterisk follows results filed as active; x = no result given; ! = not confirmed by another sample. Rule as the data show it, unless noted: active = inhibition above about 30%; inactive = the rest.

SMILES	Mtb FBA inh	GDH-TPI counter	SARS 3CLpro inh	RecA splice inh	CCHF vOTU inh-1	DUSP3 inh	CCHF vOTU inh-2
O=P(c1ccccc1)(c1ccccc1)c1nc(-c2ccccc2)oc1NCc1ccccc1	4	1	-3	0	4	2	x
C[C@@H]1CN(c2ccc(N3CCN(C(=O)OC(C)(C)C)C[C@@H]3C)cc2C#N)C[C@H](C)O1	x	x	x	x	41*	x	-3
Cc1cccc(C)c1NC(=O)C1(C)CSCC(=O)N1CCOc1ccccc1 (configuration not stated)	x	x	x	x	31*	x	4
COc1ccc2nc(N3C(=O)C(O)=C(C(=O)c4ccco4)C3c3ccc(OC)c(OC)c3)sc2c1 (configuration not stated)	-5	10	x	x	34*	x	2
CC(=O)Nc1ccc(NC2=C/C(=N/S(=O)(=O)c3cccs3)c3ccccc3C2=O)cc1	-2	-8	-2	x	110*	19	97*
CCOc1cc2c(cc1OCC)CN(C(=O)c1cccc(S(=O)(=O)N3CCCC3)c1)CC2	-1	4	x	x	7	x	x
Cc1ccc2c(c1)c1c(n2CC(O)CNC2CCCCC2)CCCC1 (configuration not stated)	8	14	3	5	64*	9	-12
COc1cc(/C=N/Nc2ncc(C(F)(F)F)cc2Cl)cc(OC)c1O	-8	17	-2	-6	25	8	x
CN1/C(=C\C=C2C(=O)NC(=O)NC2=O)C(C)(C)c2ccccc21	-47	-7	-2	-8	36*	37	37*
Cc1ccc(F)cc1-c1cc(C(=O)NCc2cc(C(F)(F)F)cc(C(F)(F)F)c2)[nH]n1	-5	0	x	x	30*	x	5
CCN(CC)c1ccc(/C=N/NC(=O)c2c(Cl)cnn2C)c(O)c1	8	17	-2	-45	36*	-4	-11
CCN1CCN(C(=O)c2cc(S(=O)(=O)Nc3ccc(S(C)(=O)=O)cc3)ccc2Cl)CC1	9	4	2	-2	4	-6	x
CCc1cc(=O)oc2c(C)c(OC(C)C(=O)N3CC[C@@]4(O)CCCC[C@H]4C3)ccc12 (some centres not stated)	8	15	0	-1	-6	24	x
COC(=O)c1c(-c2ccc(OC)cc2)c2c(c3c4cc(OC)ccc4n(S(=O)(=O)c4ccc(C)cc4)c13)C(=O)N(C)C2	x	x	x	x	6	x	x
O=C(NCc1ccco1)c1cnc2ccccn2c1=O	7	19	-3	-1	-12	1	x
COC(=O)CSc1nnc(CNc2ccc(OC)cc2)n1C	8	-2	4	-5	39*	36	-22
COc1cc(Cl)c(C)cc1NC(=O)CC1CCCC1	-2	1	-1	x	7	5	x
O=C(Nc1sc2c(c1C(=O)O)CCCCC2)c1ccccc1F	-2	8	6	-2	37*	18	-5
CC(C)[C@@H]1O[C@H](CCc2ccccc2)CC2=C1C(=O)OC(C)(C)O2	x	x	x	x	10	x	x
O=C1NC[C@@H](CCCCN2C[C@H](Cc3ccc(O)cc3)N(CCC3CCCCC3)C(=O)C2=O)N(CC2CCCCC2)C1=O	x	x	x	x	35*	x	-13
CC1=C(/C=C/C(C)=C/C=C/C(C)=C/C(=O)Nc2ccc(O)cc2)C(C)(C)CCC1	-3	35*	x	x	34*!	x	6
C#CCN1C(=O)C(O)(CC(=O)/C=C/C=C/c2ccccc2)c2ccccc21 (configuration not stated)	0	15	4	3	2	30	x
CCN(CC)S(=O)(=O)c1cc(NC(=O)CN2C(=O)NC(C)(c3ccccc3)C2=O)ccc1C (configuration not stated)	-1	17	1	3	34*	-3	4
CCN(CC)C(=O)CC[C@H]1CC[C@]2(CCCN(Cc3ccncc3)C2)O1	x	x	x	x	-5	x	x
COC(=O)C1=C(C(=O)OC)SC2(S1)C(C(=O)OC)=C(C(=O)OC)Sc1c2ssc1=O	4	17	x	x	32*	x	9
